Measurements taken from PubChem BioAssay AID1159580 (chemical genetic matrix, 2015).
About 2,000 (36%) of roughly 5,500 compounds were called active. Inconclusive results (about 18%) are left out. No stated cut-off is given here; in the data, active means normalized growth mostly below about 0.91 (no sharp cut-off); inconclusive means no clear call, values can overlap the other calls; inactive means mostly above about 0.92. The list shows a part of the results.

Assay: chemical genetic growth profiling, strain panel (AID 1159580);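 further: tested at 20 µM; growth read once vehicle control cultures reached saturation at 30 °C; 1 = growth at the plate median or of vehicle wells; lower values mean less growth of the strain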
Details: S. cerevisiae deletion strains, growth OD
[1] = locus YHR030C, strain SLT2, active compounds read low
[2] = locus YHR079C, strain IRE1, active compounds read low
[3] = locus YJL095W, strain BCK1, active compounds read low
[4] = locus YJR066W, strain TOR1, active compounds read low
[5] = locus YLR113W, strain HOG1, active compounds read low
[6] = locus YNL183C, strain NPR1, active compounds read low
[7] = locus YOR231W, strain MKK1, active compounds read low
[8] = locus YPL256C, strain CLN2, active compounds read low

Measured: normalized growth

OC1(c2ccc(Cl)c(C(F)(F)F)c2)CCN(CCCC(c2ccc(F)cc2)c2ccc(F)cc2)CC1
active: locus YAL021C, strain ccr4, active compounds read low 0.0667 | locus YAL026C, strain drs2, active compounds read low 0.0627 | locus YAL030W, strain snc1, active compounds read low 0.0597 | locus YBL061C, strain skt5, active compounds read low 0.0677 | locus YBR009C, strain hhf1, active compounds read low 0.0608 | locus YBR023C, strain chs3, active compounds read low 0.0682 | locus YBR171W, strain sec66, active compounds read low 0.0917 | locus YBR231C, strain swc5, active compounds read low 0.0658 | locus YBR279W, strain paf1, active compounds read low 0.218 | locus YCL011C, strain gbp2, active compounds read low 0.0588 | locus YCL016C, strain dcc1, active compounds read low 0.0739 | locus YCL061C, strain MRC1, active compounds read low 0.394 | locus YCL069W, strain vba3, active compounds read low 0.101 | locus YCR088W, strain abp1, active compounds read low 0.0838 | locus YDL005C, strain med2, active compounds read low 0.0778 | locus YDL040C, strain nat1, active compounds read low 0.109 | locus YDR001C, strain nth1, active compounds read low 0.0892 | locus YDR069C, strain doa4, active compounds read low 0.0704 | locus YDR137W, strain rgp1, active compounds read low 0.111 | locus YDR159W, strain sac3, active compounds read low 0.0866 | locus YDR195W, strain ref2 0.0989 | locus YDR297W, strain sur2, active compounds read low 0.0586 | locus YDR334W, strain swr1, active compounds read low 0.0861 | locus YDR335W, strain msn5, active compounds read low 0.0657 | locus YDR392W, strain spt3, active compounds read low 0.0888 | locus YEL003W, strain gim4, active compounds read low 0.0558 | locus YEL037C, strain rad23, active compounds read low 0.0879 | locus YEL061C, strain CIN8 (second series), active compounds read low 0.0952 | locus YER015W, strain faa2, active compounds read low 0.0667 | locus YER016W, strain bim1, active compounds read low 0.0765 | locus YER111C, strain swi4, active compounds read low 0.14 | locus YER155C, strain BEM2 (second series), active compounds read low 0.468 | locus YFR010W, strain ubp6, active compounds read low 0.0981 | locus YGL167C, strain pmr1, active compounds read low 0.0793 | locus YGL173C, strain kem1, active compounds read low 0.0739 | locus YGL227W, strain vid30, active compounds read low 0.188 | locus YGL240W, strain doc1, active compounds read low 0.317 | locus YGL253W, strain hxk2, active compounds read low 0.0755 | locus YHR013C, strain ard1, active compounds read low 0.148 | locus YHR027C, strain rpn1, active compounds read low 0.067 | locus YHR142W, strain chs7, active compounds read low 0.0949 | locus YJL092W, strain hpr5, active compounds read low 0.105 | locus YJL095W, strain BCK1 (second series), active compounds read low 0.0578 | locus YJL115W, strain asf1, active compounds read low 0.485 | locus YJL129C, strain trk1, active compounds read low 0.0811 | locus YJL154C, strain vps35, active compounds read low 0.0686 | locus YJL164C, strain tpk1, active compounds read low 0.0638 | locus YJL166W, strain qcr8, active compounds read low 0.0607 | locus YKL160W, strain elf1, active compounds read low 0.348 | locus YKR026C, strain gcn3, active compounds read low 0.132 | locus YKR091W, strain srl3, active compounds read low 0.0942 | locus YLL001W, strain dnm1, active compounds read low 0.0836 | locus YLL026W, active compounds read low 0.0586 | locus YLL041C, strain sdh2, active compounds read low 0.0615 | locus YLR027C, strain aat2, active compounds read low 0.0571 | locus YLR221C, strain rsa3, active compounds read low 0.061 | locus YLR258W, strain gsy2, active compounds read low 0.0676 | locus YLR262C, strain YPT6 (second series), active compounds read low 0.0931 | locus YLR320W, strain mms22, active compounds read low 0.141 | locus YLR342W, strain FKS1, active compounds read low 0.0657 | locus YLR357W, strain rsc2, active compounds read low 0.321 | locus YLR370C, strain arc18, active compounds read low 0.0708 | locus YLR384C, strain iki3, active compounds read low 0.127 | locus YML120C, strain ndi1, active compounds read low 0.057 | locus YMR058W, strain fet3, active compounds read low 0.0807 | locus YMR125W, strain sto1, active compounds read low 0.164 | locus YMR129W, active compounds read low 0.0603 | locus YMR205C, strain PFK2, active compounds read low 0.0884 | locus YMR231W, strain pep5, active compounds read low 0.0664 | locus YNL071W, strain lat1, active compounds read low 0.0627 | locus YNL209W, strain ssb2, active compounds read low 0.0684 | locus YNL248C, strain rpa49, active compounds read low 0.196 | locus YNL322C, strain KRE1 (second series), active compounds read low 0.479 | locus YNR049C, strain mso1, active compounds read low 0.12 | locus YOR001W, strain rrp6, active compounds read low 0.0677 | locus YOR070C, strain gyp1, active compounds read low 0.0739 | locus YOR080W, strain dia2, active compounds read low 0.196 | locus YOR083W, strain WHI5, active compounds read low 0.0883 | locus YOR106W, strain vam3, active compounds read low 0.0691 | locus YOR265W, strain rbl2, active compounds read low 0.0702 | locus YOR270C, strain vph1, active compounds read low 0.127 | locus YOR290C, strain snf2, active compounds read low 0.104 | locus YPL051W, strain arl3, active compounds read low 0.0821 | locus YPL078C, strain atp4, active compounds read low 0.216 | locus YPL106C, strain sse1, active compounds read low 0.0967 | locus YPL240C, strain hsp82, active compounds read low 0.0596
inactive: [1] 0.952 | [2] 0.965 | [3] 0.972 | [4] 0.931 | [5] 0.946 | [6] 0.935 | [7] 0.981 | [8] 0.936

COc1ccccc1N1CCN(CCN(C(=O)c2ccc(F)cc2)c2ccccn2)CC1
inactive: locus YAL013W, strain DEP1, active compounds read low 0.995 | locus YAL040C, strain CLN3, active compounds read low 1.01 | locus YCL061C, strain MRC1 (second series), active compounds read low 1 | locus YDR150W, strain NUM1, active compounds read low 0.999 | locus YDR363W, strain ESC2, active compounds read low 1.02 | locus YER002W, strain NOP16, active compounds read low 1.01 | locus YGR078C, strain PAC10, active compounds read low 1.01 | locus YJR075W, strain HOC1, active compounds read low 1.01 | locus YMR307W, strain GAS1, active compounds read low 0.993 | locus YNL128W, strain TEP1, active compounds read low 1 | locus YNL153C, strain GIM3, active compounds read low 1.01 | locus YNL175C, strain NOP13, active compounds read low 1.01 | locus YNL197C, strain WHI3, active compounds read low 0.998 | locus YNL224C, strain SQS1, active compounds read low 1 | locus YOR083W, strain WHI5 (second series), active compounds read low 1.01 | locus YPL055C, strain LGE1, active compounds read low 1.01 | locus YPL241C, strain CIN2, active compounds read low 1

O=C(CCCN1CCC(O)(c2ccc(Br)cc2)CC1)c1ccc(F)cc1
inactive: [1] 0.959 | [2] 0.976 | [3] 0.962 | [4] 0.937 | [5] 1.02 | [6] 0.902 | [7] 0.981 | [8] 1.02
